This note sets out measurements from PubChem BioAssay (Tox21).

A short description of assay [1]: qHTS assay to identify small molecule agonists of the vitamin D receptor (VDR) signaling pathway - cell viability counter screen (AID 743224). Further: nearly all actives have a fitted effect of over 50% in size. Further: potency means the concentration at half of the fitted maximal effect. The method in brief: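 Plated VDR-bla cells (4 h, 37C) received compound, incubated 16 h, then LiveBLAzer substrate 2 h RT; CellTiter-Glo added afterwards, luminescence read at 30 min.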
For orientation: qHTS replaces the single test concentration by a dilution series.

A short description of assay [2]: qHTS assay to identify small molecule antagonists of the vitamin D receptor (VDR) signaling pathway - cell viability counter screen (AID 743225). Further: nearly all actives have a fitted effect of over 50% in size. In a few lines: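 VDR-UAS-bla HEK 293T cells were plated and incubated 4 h at 37C, then dosed with compound plus 3 nM (final) 1-alpha,25-dihydroxyvitamin D3 for 16 h. After the 2 h beta-lactamase read, viability in the same wells was read as CellTiter-Glo luminescence after 30 min at room temperature.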

Assay [3] can be described thus: qHTS assay to identify small molecule agonists of the NFkB signaling pathway (AID 1159509; active means well fitted curve in the direction sought with a large enough effect in the signal ratio in the repeat runs, not every such curve was filed as active; the % refers to the signal ratio; further: series mostly up to about 61 µM). In a few lines:
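After overnight attachment, reporter cells received test compounds, DMSO or positive controls and were incubated 5 hr at 37 C. FRET substrate was then added for 1.5 hr at room temperature before dual-emission fluorescence reading.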

The nature of assay [4]: qHTS assay to identify small molecule agonists of the NFkB signaling pathway - cell viability counter screen (AID 1159515; calls by dose curve; further: series mostly up to about 61 µM; nearly all actives have a fitted effect of over 55% in size). The method in brief:
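Using the same wells as the NFkB reporter read, ME-180 NFkB-bla cells given compounds for 5 hr were assessed for viability via CellTiter-Glo, with luminescence taken after a 30 min room-temperature incubation.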

A short description of assay [5]: qHTS assay to identify small molecule agonists of the endoplasmic reticulum stress response signaling pathway (AID 1159516; active means well fitted activation curve with a large enough effect in the signal ratio in the repeat runs, not every such curve was filed as active; the % refers to the signal ratio). The method in brief:
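An ESRE-bla HeLa cell assay: compounds were pin-transferred from DMSO onto overnight-plated cells and left 5 hr at 37 C. Substrate was then loaded for 2 hr at room temperature before reading fluorescence at 460 nm and 530 nm.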

The nature of assay [6]: qHTS assay to identify small molecule agonists of the endoplasmic reticulum stress response signaling pathway - cell viability counter screen (AID 1159517; calls by dose curve;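 further: HeLa cells carrying an ER stress response element beta-lactamase reporter; series mostly up to about 61 µM; nearly all actives have a fitted effect of over 50% in size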). The method in brief:
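Luminescence readout: CellTiter-Glo, 30 min RT, same wells as the ESRE-bla reporter read. HeLa ESRE-bla, 1,500 cells/well, o/n 37 C; cpd 5 hr 37 C/5% CO2.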

Assay [7] is described as follows: qHTS assay to identify small molecule antagonists of the retinoid-related orphan receptor gamma (ROR-gamma) signaling pathway - cell viability counter screen (AID 1159520). Further: nearly all actives have a fitted effect of over 50% in size. Further: potency means the concentration at half of the fitted maximal effect. In a few lines:
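Tet-on ROR gamma CHO cells (1,000/well) were plated 4 hr, given compounds in DMSO for 2 hr at 37 C, then induced with 1 uM final doxycycline for 16 hr. Viability was read as ATP by CellTiter-Glo luminescence after 30 min.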

Assay [8] deals with Nuclear receptor ROR-gamma (Homo sapiens) (UniProt P51449). In words: qHTS assay to identify small molecule antagonists of the retinoid-related orphan receptor gamma (ROR-gamma) signaling pathway (AID 1159521; further: nearly all actives have a fitted effect of over 50% in size; further: potency means the concentration at half of the fitted maximal effect). The method in brief: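 Tet-on ROR-gamma CHO cells with ROR response element-luciferase reporter; compounds added 2 hr before 1 uM doxycycline induction, then 16 hr at 37 C. Antagonism scored as decreased ONE-Glo luminescence.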

The nature of assay [9]: qHTS assay to identify small molecule agonists of the AP-1 signaling pathway - cell viability counter screen (AID 1159525; calls by dose curve; further: nearly all actives have a fitted effect of over 55% in size). The method in brief:
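ME-180 AP-1-bla, 2500 cells/well, Opti-MEM + 0.5% dialyzed FBS; overnight 37 °C; cpd 15-pt titration, 5 h 37 °C; CellTiter-Glo 30 min RT; luminescence read; normalised to TOAB and DMSO controls.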

Assay [10] in a line: qHTS assay to identify small molecule agonists of the AP-1 signaling pathway (AID 1159526; calls by dose curve).
Assay [11] in a line: qHTS assay to identify small molecule agonists of the RXR signaling pathway - cell viability counter screen (AID 1159529). Further: nearly all actives have a fitted effect of over 50% in size. Further: potency means the concentration at half of the fitted maximal effect. In a few lines: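 RXR-alpha-UAS-bla HEK 293T cells in medium with 2% charcoal-stripped FBS were pre-incubated 5 hr, then compound-treated 16 hr at 37 C. Viability was read by CellTiter-Glo luminescence in the same wells as the beta-lactamase assay, with tetraoctyl ammonium bromide as positive control.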

Assay [12] is described as follows: qHTS assay to identify small molecule antagonists of the retinoid acid receptor (RAR) signaling pathway - cell viability counter screen (AID 1159551). Further: nearly all actives have a fitted effect of over 35% in size. The method in brief: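 Retinol-stimulated (1 uM final) C3RL4 cells, compound 6 h, 37 C; readout CellTiter-Glo luminescence (ATP) after 30 min RT incubation.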
Assay [13] in a line: qHTS assay to identify small molecule antagonists of the retinoic acid receptor (RAR) signaling pathway (AID 1159552; further: nearly all actives have a fitted effect of over 50% in size). The method in brief:
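Retinol signaling pathway inhibitors screened in C3RL4 RARE-luciferase reporter cells seeded overnight at 37 C, then compounds added with 1 uM (final) retinol as pathway substrate. After 6 hr at 37 C, luciferase luminescence read after 30 min at room temperature.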

A short description of assay [14]: qHTS assay to identify small molecule agonists of the retinoic acid receptor (RAR) signaling pathway (AID 1159553). Further: potency means the concentration at half of the fitted maximal effect. In a few lines: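 Reporter readout comes from luciferase under RARE control in C3RL4 cells; compound exposure lasts 6 hr at 37 C in 5% CO2, and luminescence is recorded following a 30 min room-temperature incubation with reagent.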
The target of assay [15] is Retinoic acid receptor RXR-alpha (Homo sapiens) (UniProt P19793). In words: qHTS assay to identify small molecule agonists of the RXR signaling pathway (AID 1159527; calls by dose curve; further: nearly all actives have a fitted effect of over 35% in size). The method in brief:
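GeneBLAzer RXR-alpha-UAS-bla HEK 293T cells in 2% charcoal-stripped FBS medium were exposed to compounds for 16 hr at 37 C in agonist mode. Beta-lactamase reporter read as 460/530 nm FRET ratio after 2 hr substrate loading.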

Assay [16] is described as follows: qHTS assay to identify small molecule antagonists of the estrogen related receptor (ERR) signaling pathway - cell viability counter screen (AID 1224818).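 Further: series mostly up to about 46 µM; viability measured after 17.5 h of compound exposure.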 In a few lines: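 After a 6 h pre-incubation, ERR cells were dosed by pin tool with compounds, positive/negative controls or DMSO alone. Following 17.5 h at 37 C and 30 min with CellTiter-Fluor, fluorescence was recorded.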

Assay [17] in a line: qHTS assay to identify small molecule antagonists of the estrogen related receptor signaling pathway with the pleiotropic PPARgamma coactivator (PGC) cell viability counter screen (AID 1224822; further: series mostly up to about 46 µM). In a few lines: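 PGC/ERR cells were plated at 2,000 per well and allowed 6 h to settle before compound addition. Following 17.5 h at 37 C, CellTiter-Fluor reagent was added and fluorescence was read 30 min later.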

Inconclusive results are not listed. The source made the active and inactive calls. Unless noted, the call rests on the fitted dose curve; in most records, active means well fitted curve in the direction sought with a large enough effect in the repeat runs; inconclusive means weak or mixed curves; inactive means no such curve, though single readings can be large; an effect the other way counts as inactive or inconclusive.

Retinoic acid receptor RXR-alpha (Homo sapiens), sequence (P19793 whole entry, looked up): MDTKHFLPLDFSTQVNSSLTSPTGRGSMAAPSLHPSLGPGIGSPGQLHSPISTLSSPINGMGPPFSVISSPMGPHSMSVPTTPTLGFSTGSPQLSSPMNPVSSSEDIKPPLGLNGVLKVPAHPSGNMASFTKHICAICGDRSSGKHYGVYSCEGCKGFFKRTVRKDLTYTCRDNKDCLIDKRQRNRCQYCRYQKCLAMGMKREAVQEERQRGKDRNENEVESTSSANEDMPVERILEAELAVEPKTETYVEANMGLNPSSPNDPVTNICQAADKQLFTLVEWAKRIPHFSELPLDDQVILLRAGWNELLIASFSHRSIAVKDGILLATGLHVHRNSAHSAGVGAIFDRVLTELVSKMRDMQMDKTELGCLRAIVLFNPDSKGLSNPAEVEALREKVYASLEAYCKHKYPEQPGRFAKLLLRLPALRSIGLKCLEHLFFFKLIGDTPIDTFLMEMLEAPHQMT

As to `CCNc1nc(NC(C)C)nc(OC)n1`, the Potency entry in assay [1], in [6], in assay [7], in [8], in [9] and in [11] was “inactive” in each case. In assay [12], the Potency result was “inactive”. In addition, the molecule was called inactive in assay [2], in assay [3], in [4], in assay [5] and in assay [10].

Regarding `CC1CN1P(=O)(N1CC1C)N1CC1C` (centres undefined), the Potency entry in [1], in assay [6], in assay [7], in assay [8], in assay [9] and in [11] was “inactive” in each case. For the same molecule, in assay [12], the Potency result was “inactive”. The molecule was called inactive in assay [2], in assay [3], in assay [4] and in assay [5].

For `CCOc1nc(C(Cl)(Cl)Cl)ns1`, the Potency entry in assay [1], in assay [6], in assay [7], in assay [8], in assay [11] and in [12] was “inactive” each time. Also, the Potency entry in assay [13] and in assay [14] was “inactive” in each case. For the same molecule, the molecule was called inactive in [3], in assay [4], in [5] and in assay [10].

In the case of `CC(=O)Nc1cc([As](=O)(O)O)ccc1O`, the Potency entry in [1], in assay [6], in assay [7], in [8], in assay [9] and in [11] was “inactive” in each case. Moreover, the Potency entry in [13] and in [14] was “inactive” in each case. Further, the molecule was called inactive in assay [2], in [3], in assay [4], in assay [5] and in assay [10].

Consider `COC(=O)COc1ccc(Cl)cc1Cl`, for which the Potency entry in assay [1], in assay [6], in assay [7], in assay [8], in assay [15] and in [11] was “inactive” throughout. Also, the Potency result in [12], in assay [13] and in assay [14] was “inactive” in each case. Besides, the result in assay [2], in [3], in [4], in [5] and in assay [10] was inactive.

With `CNC(=O)N(C)c1nc2ccccc2s1`, the Potency result in assay [1], in assay [6], in assay [7], in assay [8], in [11] and in [12] was “inactive” in each case. The Potency result in assay [13] is “inactive”. Also, the molecule was classed as inactive in [3], in [4], in assay [5] and in [10]. The Potency in assay [14] was 2.43 µM (active).

In the case of `CCC1(c2ccccc2)C(=O)NC(=O)NC1=O`, the Potency result in assay [1], in assay [6], in [7], in assay [8], in assay [15] and in assay [11] was “inactive” throughout. Further, the Potency result in [12] is “inactive”. Besides, the outcome in [2], in assay [3], in [4], in assay [5] and in [10] was inactive.

As for `CC(Oc1ccc(Oc2ncc(C(F)(F)F)cc2Cl)cc1)C(=O)O` (centres undefined), the Potency result in assay [1], in assay [6], in assay [7], in [9], in assay [12] and in [13] was “inactive” in each case. The Potency entry in assay [14] was “inactive”. Also, the call in assay [2], in assay [3], in [4], in assay [5] and in [10] was inactive. The Potency in [8] is 27.3 µM (active).

Regarding `CCN(CC)c1nc(C)cc(OP(=S)(OC)OC)n1`, the Potency result in assay [1], in assay [6], in assay [7], in [8], in assay [9] and in assay [15] was “inactive” in each case. In addition, the Potency entry in assay [11], in [12] and in [14] was “inactive” throughout. Further, the result in assay [2], in assay [3], in assay [4] and in assay [5] was inactive.

For `CCCCOC(=O)c1ccccc1N`, the Potency entry in assay [1], in assay [6], in assay [7], in assay [8], in assay [15] and in assay [12] was “inactive” throughout. Moreover, in [13], the Potency entry is “inactive”. For the same molecule, the molecule was classed as inactive in assay [2], in assay [3], in assay [4], in assay [5] and in assay [10].

Regarding `COc1ccc(C(=O)N2CCCC2=O)cc1`, the Potency entry in assay [1], in assay [6], in assay [7], in assay [8], in assay [15] and in assay [11] was “inactive” throughout. Further, the Potency entry in assay [12] was “inactive”. Moreover, the molecule was classed as inactive in assay [2], in [3], in assay [4], in assay [5], in [10] and in assay [16]. In addition, in assay [17], the molecule was called inactive.

On to `ClCC(Cl)Cl`, for which the Potency entry in assay [1], in assay [6], in assay [7], in assay [8], in assay [15] and in assay [11] was “inactive” in each case. In assay [12], the Potency result was “inactive”. In addition, the result in [2], in assay [3], in assay [4], in assay [5] and in assay [10] was inactive.

With `CCSC(=O)N(CC)C1CCCCC1`, the Potency entry in assay [1], in [6], in [7], in assay [8], in assay [15] and in assay [11] was “inactive” each time. For the same molecule, in assay [12], the Potency entry is “inactive”. Further, the molecule was called inactive in assay [2], in [3], in [4], in assay [5] and in assay [10].

With `CC1CCC(=O)O1` (centres undefined), the molecule was called inactive in [2], in assay [3], in assay [4], in [5] and in assay [10]. The Potency entry in assay [6], in [7], in [8], in assay [15], in assay [11] and in assay [12] was “inactive” each time.

Turning to `COc1cc2c(cc1OC)[C@@]13CCN4CC5=CCO[C@H]6CC(=O)N2[C@H]1[C@H]6[C@H]5C[C@H]43`, the Potency result in assay [1], in assay [6], in assay [7], in assay [8], in [11] and in [12] was “inactive” each time. Further, the Potency result in assay [13] and in assay [14] was “inactive” throughout. The molecule was classed as inactive in assay [3], in assay [4], in [5] and in [10].

Consider `COc1cccc2c1cc([N+](=O)[O-])c1c(C(=O)O)cc3c(c12)OCO3`, for which the Potency was 15.5 µM (active) in assay [1], 43.3 µM (active) in [7], 15.4 µM (active) in [8] and 17.4 µM (active) in assay [11]. Also, the molecule was called inactive in [3], in assay [4] and in assay [5]. Further, the Potency entry in [6] and in assay [9] was “inactive” throughout.

`O=C1OC(c2ccc(O)c(S(=O)(=O)O)c2)(c2ccc(O)c(S(=O)(=O)O)c2)c2c(Br)c(Br)c(Br)c(Br)c21`: the Potency entry in [1], in assay [6], in assay [7], in assay [8], in assay [9] and in [15] was “inactive” throughout. Also, the Potency entry in [11], in assay [12], in assay [13] and in assay [14] was “inactive” throughout. In addition, the outcome in assay [2], in assay [3], in [4] and in [5] was inactive.

Consider `Nc1cc(Cl)ccc1O`, for which the Potency entry in assay [1], in assay [6], in assay [7], in [8], in assay [9] and in [12] was “inactive” each time. Also, the molecule was classed as inactive in assay [2], in [3], in assay [4] and in assay [5].

On to `CCCSP(=S)(OCC)Oc1ccc(Cl)cc1Cl` (centres undefined), for which the molecule was called inactive in [2], in assay [3], in assay [4] and in assay [5]. The Potency result in [6], in assay [7], in assay [8], in assay [9], in assay [12] and in [13] was “inactive” in each case. Moreover, in [14], the Potency entry was “inactive”.
